The list shows a part of the results. Unmarked numbers belong to inactive results. Active and inactive are the calls of the source.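 Rule for the calls, unless noted: active = mean inhibition above about 50% in the one-dose retest (limit read from the data); inactive = the rest.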
Key:
[1] = biological target: Sentrin-specific protease 8 (Homo sapiens) (UniProt Q96LD8); experiment: human SENP8 peptidase blockers, hit retest – biochemical, luminescence, single concentration, confirmation (AID 488912;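 active = mean inhibition across replicates above about 50%, limit read from the data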); details: Recombinant SENP8, Z-RLRGG-aminoluciferin luminescence, 60 min; at 12.5 µM; stronger effect = higher value
[2] = biological target: Sentrin-specific protease 6 (Homo sapiens) (UniProt Q9GZR1); experiment: inhibition of human SENP6 catalytic domain – biochemical, luminescence, single concentration, confirmation (AID 488915); details: recombinant SENP6, Z-RLRGG-aminoluciferin luminescence; at 12.5 µM; stronger effect = higher value
[3] = biological target: Sentrin-specific protease 7 (Homo sapiens) (UniProt Q9BQF6); experiment: human SENP7 peptidase blockers, hit retest – biochemical, luminescence, single concentration, confirmation (AID 488917); details: recombinant SENP7, Z-RLRGG-aminoluciferin luminescence, 40 min; at 12.5 µM; stronger effect = higher value
[4] = biological target: Caspase-3 (Homo sapiens) (UniProt P42574); experiment: human caspase-3 activity blockade, out-of-family – biochemical, single concentration, selectivity assay for SENP inhibitor project, confirmation (AID 488918;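 active = mean inhibition above about 50%, limit read from the data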;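 note: plate controls were enzyme with DMSO for no effect and wells without caspase-3 for full effect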); details: purified caspase-3, Z-DEVD-aminoluciferin luminescence, 60 min; at 12.5 µM; stronger effect = higher value
[5] = Ultra-Glo luciferase signal interference – biochemical, single concentration, SENP8 reaction pre-completed, artefact control for SENP inhibitor project, confirmation (AID 488919;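 active = mean inhibition above about 50% when retested at one dose, limit read from the data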;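 note: plate controls were DMSO wells with completed reaction for no effect and substrate without enzyme for full effect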); details: Pre-incubated SENP8/Z-RLRGG-aminoluciferin, luciferase luminescence interference; at 12.5 µM; stronger effect = higher value

Sentrin-specific protease 6 (Homo sapiens), sequence (Q9GZR1 628-1112 limits assumed): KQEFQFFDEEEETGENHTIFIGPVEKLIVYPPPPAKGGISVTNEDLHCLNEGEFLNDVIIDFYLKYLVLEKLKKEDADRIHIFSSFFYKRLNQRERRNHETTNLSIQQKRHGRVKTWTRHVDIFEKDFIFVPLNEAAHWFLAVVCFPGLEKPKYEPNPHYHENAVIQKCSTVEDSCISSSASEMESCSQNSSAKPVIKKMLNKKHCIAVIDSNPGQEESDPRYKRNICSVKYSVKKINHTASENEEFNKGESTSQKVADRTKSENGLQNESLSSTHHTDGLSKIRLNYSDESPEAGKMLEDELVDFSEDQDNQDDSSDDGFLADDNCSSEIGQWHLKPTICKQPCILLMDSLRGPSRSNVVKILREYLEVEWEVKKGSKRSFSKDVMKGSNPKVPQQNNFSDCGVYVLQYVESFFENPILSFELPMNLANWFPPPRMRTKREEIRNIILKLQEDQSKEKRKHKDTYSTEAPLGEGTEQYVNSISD
Sentrin-specific protease 8 (Homo sapiens), sequence (Q96LD8 whole entry, looked up, the tested form may be a part): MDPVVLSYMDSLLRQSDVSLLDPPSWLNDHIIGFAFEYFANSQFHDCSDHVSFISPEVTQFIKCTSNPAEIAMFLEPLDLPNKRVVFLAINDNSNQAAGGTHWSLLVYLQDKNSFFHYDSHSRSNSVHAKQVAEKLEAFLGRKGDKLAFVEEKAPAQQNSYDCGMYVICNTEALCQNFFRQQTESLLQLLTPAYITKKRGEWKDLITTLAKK
Sentrin-specific protease 7 (Homo sapiens), sequence (Q9BQF6 706-1050 limits assumed): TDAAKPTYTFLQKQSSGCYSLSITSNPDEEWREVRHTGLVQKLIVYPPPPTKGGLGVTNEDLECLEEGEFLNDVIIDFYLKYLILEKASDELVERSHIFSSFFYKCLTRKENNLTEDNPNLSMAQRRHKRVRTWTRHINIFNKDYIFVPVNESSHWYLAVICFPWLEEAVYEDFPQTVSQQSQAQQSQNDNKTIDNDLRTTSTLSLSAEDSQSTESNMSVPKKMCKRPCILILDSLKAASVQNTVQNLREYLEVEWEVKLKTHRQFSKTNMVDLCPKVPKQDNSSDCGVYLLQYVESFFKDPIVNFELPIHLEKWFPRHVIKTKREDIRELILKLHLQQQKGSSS
Caspase-3 (Homo sapiens), sequence (P42574 28-227 limits assumed): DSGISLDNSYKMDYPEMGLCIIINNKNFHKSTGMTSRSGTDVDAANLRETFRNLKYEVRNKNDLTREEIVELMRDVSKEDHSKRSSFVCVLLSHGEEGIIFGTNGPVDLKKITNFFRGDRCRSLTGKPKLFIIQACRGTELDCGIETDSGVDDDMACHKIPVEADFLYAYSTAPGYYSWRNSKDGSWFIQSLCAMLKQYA

Row | Structure (SMILES) | inhibition [1] | inhibition [2] | inhibition [3] | inhibition [4] | inhibition [5]
1 | CC(=NCc1ccco1)c1c(C(F)(F)F)[nH]n(-c2nc3ccccc3s2)c1=O | 91.7% (active) | 91.9% (active) | 99.8% (active) | 98.1% (active) | 89.3% (active)
2 | Cc1cccc(-c2noc(-c3ccc(F)cc3)n2)c1 | 63.5% (active) | 69.8% (active) | 89.5% (active) | 80.6% (active) | 61.4% (active)
3 | O=C(Nc1nnc(SCc2ccccc2)s1)c1ccco1 | 6.7% | 40.5% | 23.6% | 61.1% (active) | 13.1%
4 | O=C(NCc1ccccn1)c1c(O)c2c([nH]c1=O)CCCC2 | -0.6% | 0.3% | -5.1% | -3.9% | -3.1%
5 | COc1cccc(OCC(O)CNC(=O)c2oc3c(C)c(C)ccc3c2C)c1 (stereo not given) | 5.2% | -1.7% | -2.1% | -3.9% | -0.9%
6 | O=C(Nc1cccc2ccccc12)c1onc2c1CCCC2 | -4.7% | 75% (active) | 93.2% (active) | 78.6% (active) | 81.4% (active)
7 | CC(C)N(C(=O)Cn1cc(SCC(=O)N2CCCC2)c2ccccc21)C(C)C | -29.2% | -18.1% | -8.3% | -6.3% | -6.7%
8 | COc1cccc(-c2nc3cc(C)ccc3o2)c1 | 96.1% (active) | 99.2% (active) | 102% (active) | 96.9% (active) | 94.2% (active)
9 | O=C(Nc1cccc([N+](=O)[O-])c1)c1ccc2c(c1)OCO2 | 29.3% | 38.2% | 88% (active) | 65.1% (active) | 9.5%
10 | Cc1ccc(S(=O)(=O)C(C#N)c2nc3ccccc3nc2N2CCCC2)cc1C (stereo not given) | 6.9% | 9.5% | 4.3% | 4.2% | 3%
11 | CCC(=O)NC(Nc1cc(C)ccn1)(C(F)(F)F)C(F)(F)F | -4.5% | -2.4% | -0.5% | 8.4% | 4.2%
12 | O=C(NC(=O)c1ccccc1)Nc1ccccc1O | -10% | 6.3% | 69.7% (active) | 73.3% (active) | 23.8%
13 | COc1cc(NC(=O)COC(=O)c2ccc([N+](=O)[O-])s2)cc(OC)c1OC | 79.5% (active) | 86.7% (active) | 45.8% | 18.4% | 0.3%
14 | COC(=O)c1sc(NC(=O)c2ccc(OC)cc2OC)nc1C | 56.9% (active) | 34.4% | 22.1% | 66.4% (active) | -5.6%
15 | Cc1nonc1C(=O)N/N=C/c1ccc(O)cc1 | 99.5% (active) | 101% (active) | 103% (active) | 99.4% (active) | 66.2% (active)
16 | COc1ccc(/C=C2/SC(=O)N(CCCCCC(=O)Nc3ccccc3C(=O)O)C2=S)cc1 | -4.2% | 0.2% | 2.7% | -3.8% | 8.6%
17 | CCCCSc1nnc(-c2ccc(C)cc2)o1 | 19.5% | 60.5% (active) | 85.3% (active) | 55% (active) | 23.2%
18 | O=C(Nc1ccncc1)c1cc2ccccc2o1 | 49.1% | 44% | 76.1% (active) | 75.6% (active) | 49.3%
19 | COc1ccc(/C=N/Nc2ccccc2C(=O)O)cc1 | 97.3% (active) | 97.5% (active) | 103% (active) | 96% (active) | 97.6% (active)
20 | COCCn1nnnc1C(c1cc2ccc(OC)cc2[nH]c1=O)N1CCc2ccccc2C1 (stereo not given) | 12.6% | 23% | 2.5% | 1% | -2%
21 | COc1ccc(Cc2nnc(SCC(=O)c3cccc([N+](=O)[O-])c3)n2C)cc1 | -3.9% | 1.7% | 6.9% | 4.6% | -2.3%
22 | COc1cc(C#Cc2ccc3cc(CCCO)oc(=O)c3c2)cc(OC)c1 | 56.9% (active) | 72.2% (active) | 86.6% (active) | 42.7% | 15.2%
23 | Cc1[nH]n(-c2ccc([N+](=O)[O-])cc2)c(=O)c1C=NCCN1CCN(C(=O)c2ccccc2F)CC1 | 20.7% | 17.1% | 3.9% | 37.1% | 49.3%

Row | Structure (SMILES) | inhibition [1] | inhibition [2] | inhibition [3] | inhibition [4] | inhibition [5]
24 | Cc1cccc(Nc2nc(-c3ccccc3)cs2)n1 | -7.1% | 91.5% (active) | 99.9% (active) | 67.1% (active) | 49.5%
25 | CC(=O)N1C(=O)/C(=C2\SC(=S)N(NC(=O)c3ccc(O)cc3)C2=O)c2ccccc21 | 25.6% | 79.1% (active) | 25.2% | 10.3% | 3.7%
26 | Cc1nn2cc(-c3ccc(Cl)cc3)cnc2c1Br | 17.8% | 15.7% | 30.8% | 28.5% | 9%
27 | Cc1cc(NC(=O)Nc2ccccc2[N+](=O)[O-])no1 | 46% | 40.1% | 77.2% (active) | 70.8% (active) | 41.3%
28 | O=C(OCc1ccccc1F)c1ccc2c(c1)OCCO2 | 87.8% (active) | 88.5% (active) | 98.8% (active) | 74.5% (active) | 78.6% (active)
29 | Cc1sc(NC(=O)c2ccc3ncsc3c2)c(C(N)=O)c1C | -15.3% | -7.6% | -2.8% | 3.3% | -10.5%
30 | N/C(=N\OC(=O)CCC1CCCCC1)c1ccccn1 | 88.5% (active) | 88.3% (active) | 98.2% (active) | 90.7% (active) | 43.5%
31 | Cc1ccc(-n2ncc3c(Nc4cccc(C(=O)O)c4)ncnc32)cc1 | 93.9% (active) | 98.1% (active) | 102% (active) | 44.3% | 83.5% (active)
32 | COc1ccc(CNC(=O)COc2ccccc2C(=O)c2cnn(-c3ccccc3)c2)cc1OC | 77.7% (active) | 76.1% (active) | 89.2% (active) | 61.9% (active) | 65.5% (active)
33 | O=C(Nc1ccccc1F)c1ccc2c(c1)OCO2 | 72% (active) | 66.7% (active) | 90.9% (active) | 89.4% (active) | 69.1% (active)
34 | Fc1ccccc1-c1cc2cc3c(cc2cn1)OCO3 | 49.5% | 79.9% (active) | 79.1% (active) | 51.6% (active) | 7.4%
35 | O=[N+]([O-])c1ccccc1N/N=C1\CCc2ccccc21 | -9.3% | -5.8% | -10.4% | 0.7% | -0.8%
36 | O=[N+]([O-])c1ccc2nc(-c3ccccn3)[nH]c2c1 | 57.8% (active) | 56% (active) | 82.6% (active) | 81.5% (active) | 48.8%
37 | Oc1ccc(Br)cc1C=Nc1ccc2[nH]ncc2c1 | 5.1% | 2.1% | -2.2% | -0.8% | -3.9%
38 | CC(C)Cc1cc(C(=O)Nc2cc(Br)ccc2O)no1 | 6% | 21.4% | 28.9% | 15.4% | 7.1%
39 | O=C(OCC(=O)N1CCN(c2ccccc2)CC1)c1ccc([N+](=O)[O-])s1 | 64.2% (active) | 80.9% (active) | 25.4% | 8.3% | -3.3%
40 | CCCCCc1ccc(-c2ccc(C(=O)O)cc2)nc1 | -2.1% | 54.7% (active) | 76.9% (active) | 9.2% | 63.9% (active)
41 | Cn1cccc1C(=O)OCC(=O)c1ccc(Br)s1 | 78.3% (active) | 78.3% (active) | 95.5% (active) | 77.3% (active) | 54.7% (active)
42 | Oc1ccccc1-c1cc(-c2ccc(Cl)cc2)n[nH]1 | 93.9% (active) | 94.4% (active) | 99.9% (active) | 68.9% (active) | 75.2% (active)
43 | O=C(Nc1ccc(Cl)cc1)c1ccsn1 | 49.7% | 46.8% | 78.1% (active) | 60.3% (active) | 51.9% (active)
44 | Cc1ccnc(NC(=O)c2ccoc2C)c1 | 85.8% (active) | 88.9% (active) | 97.1% (active) | 95.6% (active) | 80.1% (active)
45 | CN(CC(=O)Nc1ccc(Cl)cc1)C(=O)CNC(=O)c1ccc2ccccc2c1 | 15.1% | 12.3% | 66.3% (active) | 21.6% | 1.1%
46 | CCOC(=O)c1cnc2[nH]c3ccccc3n2c1=O | 30.1% | 79% (active) | 96.4% (active) | 94.2% (active) | 65.2% (active)
